High-throughput results as filed in PubChem.
Wnt act – Wnt/beta-catenin pathway activators, primary screen, cell-based, plate reader, single point | Wnt/beta-catenin reporter cell assay, activator | activation, % at 9.35 µM | hit rate 1.2% among 300,000; in the data active = activation above about 30%, passing the limit was not always enough; inconclusive = no clear call, values can overlap the other calls;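 also: 0% = neutral control wells and 100% = positive control wells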
esBAF inh – Bmi1 luciferase reporter increase in mESCs, primary screen, esBAF inhibitor project, mouse ES cells, Bmi1 luciferase knock-in, single point. 24 h; 100% = twice the neutral-well signal. reporter increase, % at 12.5 µM. hit rate 2% among 350,000. AID 602393, 2012; in the data active = activation above about 40%; inconclusive = no clear call, values can overlap the other calls;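 also: 0% = median of the plate's neutral control wells and 100% = double that signal; a rise in the Bmi1 reporter signal indicates esBAF inhibition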
Env fusion inh – inhibitors of HIV-1 Env-driven cell-cell fusion, primary screen, HeLa-JRFL effector, CEM21 target cells, luciferase. inhibition, % at 12.3 µM. AID 651610, 2012. hit rate 1.1% among 360,000;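 active = mean replicate inhibition score of at least 50 and every replicate individually at or above 50; inconclusive = only one of the two criteria met; inactive = mean below 50 and not all replicates reaching 50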;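 also: 0% = plate neutral controls and 100% = maraviroc near 300 nM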
miR122 inh – miR-122 Renilla sensor signal increase in Huh7, primary screen, miR-122 inhibitor project, cell-based, single point, plate reader | Huh7 miR-122 Renilla luciferase sensor, 48 h; neutral wells = 0, positive control = 100 | activation (reporter increase), % at 12.5 µM | hit rate 0.3% among 340,000 | AID 602342, 2012;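 active = mean replicate activation score at least 90 and every replicate individually at or above 90; inconclusive = only one of the two criteria met; inactive = neither criterion met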;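 also: higher luciferase means less miR-122 activity so hits act as miR-122 inhibitors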
MITF TRPM1 HTS – activators of MITF-driven TRPM1 promoter reporter, primary screen, cell-based, SK-MEL-5, luciferase, single point; SK-MEL-5 TRPM1-promoter luciferase, 24 h; % of positive control, neutral wells = 0; activation, % at 12.5 µM; hit rate 0.75% among 300,000;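 active = mean activation of at least 80% with every replicate also reaching 80%; inconclusive = mean reaches 80% but some replicate falls short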;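 also: 0% = neutral control wells and 100% = parthenolide positive control wells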
Active calls of the source: *; [ ] = remark or other dose. An excerpt weighted towards active compounds, which were near 3.4% of everything screened.

For Cc1ccc(S(=O)(=O)Nc2ccc3c(c2)C(=O)N([C@@H](C)CO)C[C@@H](C)[C@H](CN(C)CC2CCCCC2)O3)cc1 the results were esBAF inh -1, Env fusion inh 8[16.7 µM] and miR122 inh 1[16.7 µM].
`N/C(=N\OC(=O)c1ccccc1Br)c1cccc([N+](=O)[O-])c1` gave Wnt act 43*, esBAF inh 3, Env fusion inh -186 and MITF TRPM1 HTS 65.
`C[C@@H]1CN([C@@H](C)CO)C(=O)c2cc(C3=CCCC3)cnc2O[C@H]1CN(C)C(=O)c1ccncc1` gave esBAF inh -2, Env fusion inh 14[16.7 µM] and miR122 inh -7[16.7 µM].
N#C/C(=C\c1ccccc1)C(=O)Nc1ccccn1 was read as Wnt act 0, esBAF inh -5, Env fusion inh 0, miR122 inh -11 and MITF TRPM1 HTS 10.
c1ccc(-c2ccc(-c3ccncn3)cc2)cc1 was read as Wnt act 44*, Env fusion inh 22 and miR122 inh -6.
C[C@@H]1CN([C@H](C)CO)C(=O)c2cc(NC(=O)NC3CCCCC3)ccc2O[C@@H](C)CCCCO[C@@H]1CN(C)C(=O)CCC(F)(F)F was read as esBAF inh 1, Env fusion inh -25[16.7 µM] and miR122 inh 5[16.7 µM].
CCCc1noc(-c2ccc(-c3ccccc3)cc2)n1 was read as Wnt act 39*, esBAF inh 33, Env fusion inh -245 and miR122 inh -5.
For CC(CC(=O)c1cccs1)CC(=O)c1cccs1 the results were Wnt act 15, esBAF inh 70*, miR122 inh 5 and MITF TRPM1 HTS 69.
Screening COc1cc(C(=O)O/N=C2\C=CC(=O)C(C)=C2)cc(OC)c1OC returned Wnt act 61*, esBAF inh -7, Env fusion inh -120 and miR122 inh -2.
`Cc1ccc(-c2ccnc3c(Cl)c(C)nn23)cc1` gave Wnt act 0, esBAF inh 14, Env fusion inh -7, miR122 inh -5 and MITF TRPM1 HTS -10.
Cc1ccc2nc(-c3ccc(NS(=O)(=O)c4c(C)n(C)c(=O)n(C)c4=O)cc3)sc2c1 was read as Wnt act 48*, Env fusion inh -93 and MITF TRPM1 HTS inconclusive.
For Cc1ccccc1-c1noc(-c2cccs2)n1 the results were Wnt act 18, esBAF inh 54*, Env fusion inh -175 and miR122 inh 11.
Nc1ccc2c(c1)C(=O)c1ccccc1-2 was read as Wnt act 32*, esBAF inh 15, Env fusion inh -12 and miR122 inh -5.
Screening CCCNC(=O)N1[C@H](CNC(=O)c2ccccc2)[C@@H](c2ccccc2)[C@@H]1CO returned esBAF inh -6 and miR122 inh -6[16.7 µM].
CN1C(=O)c2cc(NC(=O)C3CCCC3)ccc2OC[C@@H]2O[C@@H](CC(=O)NCC(F)(F)F)CC[C@H]21 was read as esBAF inh -8 and miR122 inh -12[16.7 µM].
`Cc1ccc2nc3ccc(N4CCCCCCC4)nn3c(=O)c2c1` gave Wnt act 29, esBAF inh 60*, Env fusion inh -222 and miR122 inh -7.
Screening Cc1ccc(C)c(N2CCN(C(=O)CCc3nc(-c4ccccc4Br)no3)CC2)c1 returned Wnt act 8, esBAF inh 43*, Env fusion inh -14, miR122 inh -6 and MITF TRPM1 HTS 59.
C[C@@H]1CCCCO[C@H](CN(C)C(=O)C2CCCCC2)[C@@H](C)CN([C@@H](C)CO)C(=O)c2cc(NC(=O)CCCN(C)C)ccc2O1 was read as esBAF inh -3, Env fusion inh 12[16.7 µM] and miR122 inh -9[16.7 µM].
CCOC(=O)Nc1ccc2c(c1)Cc1cc([N+](=O)[O-])ccc1-2 was read as Wnt act -1, esBAF inh 75*, Env fusion inh -44, miR122 inh -10 and MITF TRPM1 HTS 77.
O=C(O)C[C@H]1C[C@H]2c3cc(NC(=O)NC4CCCCC4)ccc3O[C@H]2[C@@H](CO)O1 was read as esBAF inh -5, Env fusion inh 2[16.7 µM] and miR122 inh 2[16.7 µM].
Screening CCCC(=O)Nc1ccc2c(c1)OC[C@@H](C)N(C(=O)CN(C)C)C[C@H](C)[C@@H](OC)CN(C)C2=O returned esBAF inh -2 and Env fusion inh 59*[16.7 µM].
For COc1ccc(NC(=O)Nc2ccc(N(C)C)cc2)cc1 the results were Wnt act 65*, esBAF inh 19, Env fusion inh -56, miR122 inh 1 and MITF TRPM1 HTS 67.
For Cc1ccccc1S(=O)(=O)N[C@@H]1CC[C@@H](CCn2cc(-c3ccccc3)nn2)O[C@@H]1CO the results were esBAF inh 9 and Env fusion inh 21[16.7 µM].
C[C@H](CO)N1C[C@H](C)[C@H](CN(C)Cc2ccccn2)Oc2ncc(C3=CCCC3)cc2C1=O was read as esBAF inh -6, Env fusion inh -4[16.7 µM] and miR122 inh 10[16.7 µM].
CC(=O)N(C)C[C@H]1[C@H](c2ccc(-c3cccnc3)cc2)[C@@H](CO)N1C(=O)C1CC1 was read as esBAF inh -3 and miR122 inh 125*[16.7 µM].
`COc1ccc(CNC(=O)CN(Cc2ccccc2)S(=O)(=O)c2ccc(Cl)cc2)cc1` gave esBAF inh 4, Env fusion inh 22, miR122 inh 13 and MITF TRPM1 HTS 3.
Brc1ccc(N=NNc2ccccc2)cc1 was read as Wnt act 16, esBAF inh 54*, Env fusion inh -66, miR122 inh 8 and MITF TRPM1 HTS 49.
COc1cccc2cc(-c3nc4ccccc4o3)c(=O)oc12 was read as Wnt act 42*, esBAF inh 19, Env fusion inh -51, miR122 inh -8 and MITF TRPM1 HTS 36.
Screening Cc1ccc(NC(=O)c2ccccn2)c(Br)c1 returned Wnt act 37*, Env fusion inh -96 and MITF TRPM1 HTS 33.
Screening CCCN1[C@@H]2c3ccc(-c4cccnc4)c(=O)n3C[C@H]1[C@H](CO)[C@H]2C(=O)NCCc1cn(C)cn1 returned esBAF inh -5 and Env fusion inh 19[16.7 µM].
`Cc1cc(C(=O)N2CCc3ccccc32)n(-c2ccccc2)n1` gave Wnt act -11, esBAF inh -6, Env fusion inh -9 and miR122 inh 115*.
For O=S1(=O)CCN(c2ccccc2CC(c2c[nH]c3ccccc23)c2c[nH]c3ccccc23)CC1 the results were Wnt act -3, Env fusion inh 85* and miR122 inh 2.
Screening CC(=O)c1c(C)[nH]c(C(=O)COC(=O)C2CC2)c1C returned Wnt act 2, esBAF inh 5, Env fusion inh 14, miR122 inh -2 and MITF TRPM1 HTS 14.
